The list is not random: actives were taken first. Their share in the collection is about 2.2%.
FUS suppressor = qHTS for Suppressors of FUS Proteinopathy: Primary screen using FUS-linked yeast assay | S. cerevisiae FUS-expressing, growth rescue, OD600, 24 h | Potency, µM (titrated, usually from 76.6 µM), usual class: activators | actives 0.24% (n = 390,000); further: nearly all actives have a fitted effect of over 55% in size
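FUS-expressing yeast, raffinose-pregrown, induced in 2% galactose minimal medium at OD 0.005; compounds in a dilution series, 24hr at 30C. Growth restoration read as absorbance at 600 nm. CP55940 positive control, DMSO negative.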
Abeta yeast res = qHTS for compounds that reverse cellular toxicity of Amyloid beta (A-beta) peptide in yeast: Primary Screen. Potency, µM (titrated, usually from 46.1 µM), actives largely listed as activators. actives 0.063% (n = 410,000). yeast expressing A-beta42, growth rescue, OD600, 48 h; response scale: 0% DMSO, 100% iron-clioquinol control; further: nearly all actives have a fitted effect of over 55% in size
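Growth rescue measured by 600 nm absorbance after 48 h yeast culture at 30 C with compound. Values normalized between DMSO and an equimolar ferric chloride plus clioquinol control.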
TDP43 rescue = qHTS of TDP-43 Inhibitors. TDP-43 expressing yeast growth rescue, BacTiter-Glo, 24 h. Potency, µM (doses to about 46.1 µM), actives largely listed as activators. actives 1.8% (n = 410,000). AID 652104, 2013; further: nearly all actives have a fitted effect of over 50% in size
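Readout is BacTiter-Glo luminescence of cell growth, so inhibitors register as activators. TDP-43-expressing yeast at OD600=0.02 in galactose medium, after raffinose pregrowth to mid-log, were incubated with compound for 24 hr at 30 deg C.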
Mito fusion act = qHTS Assay for Small Molecule Inhibitors of Mitochondrial Division or Activators of Mitochondrial Fusion; AID 485298, 2010; Potency, µM (top dose mostly 46.1 µM), actives largely listed as activators; S. cerevisiae fusion-defective mutant growth rescue, CellTiterGlo 48 h; actives 0.23% (n = 320,000); further: nearly all actives have a fitted effect of over 45% in size
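S. cerevisiae fusion-defective temperature-sensitive mutants (e.g. fzo1-1, mgm1-5) grown 48 h at 37C in YPEG (ethanol/glycerol non-fermentable) medium with 23 nl compound per well; growth rescue read as CellTiterGlo luminescence.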
aSyn yeast inh = qHTS of alpha-syn Inhibitors; Yeast expressing alpha-synuclein, growth rescue, BacTiter-Glo, 24 h; Potency, µM (titrated, usually from 46.1 µM), actives largely listed as activators; actives 0.14% (n = 370,000); AID 652106, 2013; further: nearly all actives have a fitted effect of over 65% in size
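Screening used galactose-induced yeast with toxic alpha-synuclein levels, exposed to compound for 24 hr at 30 deg C. Cell growth, read with BacTiter-Glo luminescence, gave the measured signal.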
Each line names hits and unclear results; the compound was inactive in the other large screens. The call rests on the fitted dose curve; in most records, active means well fitted curve in the direction sought with a large enough effect; inconclusive means small, poorly fitted or top-dose-only effect, or another doubt; inactive means no such curve, though single readings can be large; an effect the other way counts as inactive or inconclusive.

CSc1ccc(S(=O)(=O)NCc2ccccc2C)cc1	TDP43 rescue 14µM
N#CC(C#N)=C1C(=O)N(CCN2CCCCC2)c2ccccc21	FUS suppressor 22µM
CCOc1ccc(NC(=O)CN2C(=O)CC(C)Sc3ccccc32)cc1 (stereo unspecified)	TDP43 rescue inconclusive (no result: Mito fusion act)
CC(=O)Nc1ccc(NC(=O)C2Cc3c(-c4ccco4)ccnc3O2)cc1 (stereo unspecified)	none (no result: Mito fusion act)
Cn1c(SCc2cccc(F)c2)nnc1-c1cnccn1	none
O=C(Cc1ccc2ccccc2c1)NO	none (no result: FUS suppressor, Abeta yeast res, TDP43 rescue, Mito fusion act)
CC1CCN(c2ccc(-c3cccc(NS(=O)(=O)c4cccs4)c3)nn2)CC1	none (no result: Mito fusion act, aSyn yeast inh)
Oc1ccc(-c2c(C3=CCCCC3)sc3ccccc23)cc1	TDP43 rescue 20µM
COc1ccc(OC)c(-c2cc(C3CCN(c4ncccc4[N+](=O)[O-])CC3)[nH]n2)c1	FUS suppressor inconclusive, TDP43 rescue inconclusive, aSyn yeast inh inconclusive
O=C(Nc1ccccn1)c1cccc(S(=O)(=O)N2CCCc3ccccc32)c1	TDP43 rescue 25µM
S=C(N/N=C/c1ccc2ncccc2c1)Nc1ccccc1	Abeta yeast res inconclusive, TDP43 rescue 13µM
COc1ccc(C(=O)NCC(=O)OCC(=O)c2cccc3ccccc23)cc1	none (no result: FUS suppressor, Abeta yeast res, TDP43 rescue, Mito fusion act)
COc1cccc(-n2c(SCc3ccccc3C)nc3c([nH]c4ccccc43)c2=O)c1	aSyn yeast inh inconclusive (no result: Mito fusion act)
CCn1c2ccccc2c2cc(/C=N/n3cnnc3)ccc21	TDP43 rescue inconclusive, aSyn yeast inh inconclusive
CCn1nc(C(=O)Nc2ccccc2C)c(Cl)c1Cl	none
O=C(/C=C/c1ccc([N+](=O)[O-])cc1)NCCSc1ccccc1	none
CC(=O)N[C@@H]1C[C@@H]2O[C@@H](CO)CC[C@@H]2O[C@@H]1CCc1ccc(C#CC2(O)CCCC2)cc1	none (no result: Abeta yeast res, TDP43 rescue, Mito fusion act, aSyn yeast inh)
O=C(Nc1ccccc1NC(=O)c1ccco1)c1ccccc1	none
O=C(Nc1ccc2c(c1)OCCO2)C(c1cc2ccccc2o1)N1CCC(Cc2ccccc2)CC1 (stereo unspecified)	FUS suppressor 16µM (no result: Mito fusion act)
COc1ccc(/C=C\c2onc(C)c2S(=O)(=O)N2CCC(C(=O)Nc3cccc(OC)c3)CC2)cc1	FUS suppressor inconclusive (no result: Mito fusion act, aSyn yeast inh)
O=C(Nc1nccs1)c1ccc(COc2c(F)c(F)cc(F)c2F)o1	none
COc1cc(CN(C)c2ncnc3sccc23)ccc1OC(F)F	TDP43 rescue 18µM
C=CCSc1nnc(-c2sc(-c3ccccc3)nc2C)n1C	TDP43 rescue 16µM (no result: aSyn yeast inh)
C/C(N)=C(/C#N)C(=O)CSc1nc2ccccc2c(=O)n1Cc1ccc(C)cc1	none
O=C1N[C@@H](Cc2c[nH]c3ccccc23)COC(=O)[C@H](Cc2ccc(F)cc2)C/C=C\C[C@@H]1CC(=O)N(CCO)Cc1ccccc1	FUS suppressor 28µM (no result: Mito fusion act)
C=C1C=C(C)n2ncc(C(=O)NCCCCCC)c2N1	none (no result: FUS suppressor, Abeta yeast res, TDP43 rescue, Mito fusion act)
Cc1nn(CCC(=O)Nc2ccc(Cl)cc2)c(C)c1S(=O)(=O)N1CCCCC1	none (no result: Mito fusion act, aSyn yeast inh)
Fc1c(F)c(F)c(CSc2nc3ccccc3[nH]2)c(F)c1F	TDP43 rescue 11µM
COc1ccc2nc(N(Cc3cccnc3)C(=O)C3CCCCC3)sc2c1	TDP43 rescue 6.3µM (no result: Mito fusion act, aSyn yeast inh)
Fc1ccc(CNC(=S)NCc2ccccc2)cc1	Abeta yeast res inconclusive, TDP43 rescue inconclusive
Cc1csc(NC(=O)c2ccc(COc3cccc(Cl)c3)o2)n1	none (no result: Abeta yeast res, TDP43 rescue, Mito fusion act, aSyn yeast inh)
COc1ccc(N2CCN(C(c3ccc(C)cc3)c3nnnn3C(C)(C)C)CC2)cc1 (stereo unspecified)	none (no result: FUS suppressor, Abeta yeast res, TDP43 rescue, Mito fusion act)
CCCCOC(=O)c1ccc(N)cc1	TDP43 rescue inconclusive, Mito fusion act 11µM
Cn1ccc2c(-c3ccc4c(c3)OCCO4)cc3c(c21)C1CCC3O1 (stereo unspecified)	FUS suppressor inconclusive, TDP43 rescue 22µM (no result: Mito fusion act)
CCC(C)c1ccc(NC(=S)NCCn2cc(Br)cn2)cc1 (stereo unspecified)	Abeta yeast res 10µM
O=C(C1=C[C@@H]2[C@H]3C(=O)N(c4cccc(Cl)c4)C(=O)[C@H]3[C@@H](C(=O)c3ccc(Cl)cc3)N2C=C1)c1ccccc1	none
N#C/C(=C\c1ccc[nH]1)Sc1nc2ccccc2s1	TDP43 rescue 22µM, Mito fusion act inconclusive
O=c1[nH][nH]c2c1[C@H](c1ccc(Cl)cc1)O[C@H](C1CCCC1)C2	TDP43 rescue 18µM (no result: Mito fusion act)
CCCNC(=O)c1cc2c3ccccc3n(C)c2s1	TDP43 rescue 14µM, Mito fusion act inconclusive
N#C/C(=C\c1cccs1)Sc1nc2ccccc2s1	TDP43 rescue inconclusive, Mito fusion act inconclusive (no result: FUS suppressor)
CC1(C(=O)Nc2cccc(OC(F)(F)F)c2)Cc2c(-c3ccc4c(c3)OCO4)ccnc2O1 (stereo unspecified)	aSyn yeast inh 3.5µM (no result: Mito fusion act)
COc1cccc(NC(=O)Nc2cc(-c3cn4cccnc4n3)ccc2OC)c1	none (no result: Mito fusion act)
CCCCc1nc2cc(C(=O)N3CCCC(OCCC)C3)ccc2o1 (stereo unspecified)	TDP43 rescue 14µM
O=C1CSC(=S)N1c1ccc(F)c(Cl)c1	Abeta yeast res inconclusive, TDP43 rescue 25µM
CCC(C)c1ccc(C(C)NC(=S)NCc2ccc(F)cc2)cc1 (stereo unspecified)	Abeta yeast res 3.5µM
Cc1ccc(N2C(=O)c3ccccc3C2Nc2ccc(S(=O)(=O)N3CCCCC3)cc2)nc1 (stereo unspecified)	FUS suppressor 35µM, TDP43 rescue inconclusive
CCCN1CNc2c(c(=O)[nH]c(=S)n2CCc2cccc(OC)c2OC)C1	none (no result: FUS suppressor, Abeta yeast res, TDP43 rescue, Mito fusion act)
O=C(Nc1nc2c(ccc3ccccc32)s1)c1ccco1	FUS suppressor inconclusive, TDP43 rescue 5.6µM
O=C(Nc1cccc(C(F)(F)F)c1)c1cccnc1NCCO	none
CCCNC(=O)c1noc2c1CCc1cc(OC)ccc1-2	TDP43 rescue 13µM
CNC(=O)c1cccnc1Nc1cccc(C(F)(F)F)c1	TDP43 rescue 18µM, Mito fusion act inconclusive
CC1(C(=O)NS(=O)(=O)c2cccc(C#N)c2)CCN1C(=O)C1(c2ccc(Cl)cc2)CCC1 (stereo unspecified)	aSyn yeast inh 28µM (no result: Mito fusion act)
CCN1CCN(C(=O)/C=C/c2c(F)cccc2Cl)CC1	none (no result: FUS suppressor)
Cc1ccnc(NC(=O)c2cccc(S(=O)(=O)N3CCCc4ccccc43)c2)c1	TDP43 rescue 22µM
Cn1ccc2c(-c3ccc(CO)cc3)cc3c(c21)C1CCC3C1 (stereo unspecified)	FUS suppressor inconclusive, TDP43 rescue 35µM (no result: Mito fusion act)
O=C(Nc1ccc(F)cc1F)c1ccc2c(O)c(S(=O)(=O)c3ccc(Cl)cc3)c(=O)[nH]c2c1	none (no result: Mito fusion act, aSyn yeast inh)
O=C(O)c1ccc(CSc2nnc(-c3ccc(Cl)cc3)o2)cc1	none
O=C1c2nccnc2C(=O)N1Cc1ccccc1	aSyn yeast inh 13µM (no result: FUS suppressor, Mito fusion act)
